Assay results from PubChem BioAssay (NCI).
Compounds without any hit were thinned out: in the full panel of roughly 79,000, 15% have a hit. Unmarked numbers belong to inactive results. Active and inactive are the calls of the source. No stated cut-off is given here; in the data, active means growth inhibition above about 70%; inactive means the rest.

Assays:
[1] = NCI Yeast Anticancer Drug Screen. Data for the rad52 strain (AID 147);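 further: 0% = growth of vehicle-treated control cultures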; settings: S. cerevisiae rad52 mutant growth inhibition, hits give high values
Procedure, shortened: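 Here a repair-compromised yeast strain receives each compound; its growth is then quantified and normalised to vehicle-only controls.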

[2] = NCI Yeast Anticancer Drug Screen. Data for the wt1 strain (AID 149);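 further: 0% = growth of vehicle-treated wt1 cultures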; settings: S. cerevisiae wt1 strain (SPY 50644) growth inhibition, hits give high values
Procedure, shortened: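 Using yeast strain wt1, compound-induced growth inhibition was determined against vehicle-treated cultures.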

[3] = NCI Yeast Anticancer Drug Screen. Data for the rad50EPP+ strain (AID 151);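 further: 0% = growth of vehicle-treated control cultures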; settings: S. cerevisiae rad50 mutant strain, hits give high values
Procedure, shortened: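 Read-out is yeast growth inhibition relative to vehicle; cells used were the rad50EPP+ strain.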

[4] = NCI Yeast Anticancer Drug Screen. Data for the rad50 strain (AID 155);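 further: 0% = growth of vehicle-only cultures of the same strain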; settings: S. cerevisiae rad50 strain growth inhibition, hits give high values
Procedure, shortened: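 Relative growth inhibition (compound vs vehicle) was measured in yeast with a defined repair-gene alteration.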

[5] = NCI Yeast Anticancer Drug Screen. Data for the mec2-1 strain (AID 157); settings: S. cerevisiae mec2-1 strain, hits give high values
Procedure, shortened: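 Using mec2-1 yeast: add compound, measure growth, express inhibition versus vehicle-treated cultures.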

[6] = NCI Yeast Anticancer Drug Screen. Data for the rad14 strain (AID 159);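 further: 0% = growth of vehicle-treated control cultures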; settings: S. cerevisiae rad14 strain growth inhibition, hits give high values
Procedure, shortened: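 Screen for anticancer potential: a yeast strain altered in DNA damage repair is grown with compound, and reduced growth is quantified against vehicle controls.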

[7] = NCI Yeast Anticancer Drug Screen. Data for the sgs1 mgt1 strain (AID 161);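 further: 0% = growth of cultures given vehicle only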; settings: S. cerevisiae sgs1 mgt1 strain, hits give high values
Procedure, shortened: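 Percent growth inhibition was derived by comparing compound-exposed mutant yeast with vehicle-exposed cultures. The strain carries alterations in DNA damage repair.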

[8] = NCI Yeast Anticancer Drug Screen. Data for the CLN2oe strain (AID 163);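 further: 0% = growth of vehicle-only control cultures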; settings: S. cerevisiae CLN2oe strain, hits give high values
Procedure, shortened: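 Whole-cell yeast growth assay. A strain engineered for altered cell-cycle control received compound, and inhibition relative to vehicle-treated cultures was recorded.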

[9] = NCI Yeast Anticancer Drug Screen. Data for the cln2 rad14 strain (AID 165);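 further: 0% = growth equal to vehicle treated cultures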; settings: S. cerevisiae cln2 rad14 strain, hits give high values
Procedure, shortened: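 Yeast strain cln2 rad14, bearing defects in cell cycle control and DNA repair, serves as the test system; values reflect growth inhibition compared with vehicle.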

[10] = NCI Yeast Anticancer Drug Screen. Data for the bub3 strain (AID 167); settings: S. cerevisiae bub3 mutant strain, hits give high values
Procedure, shortened: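 Screening used yeast with an engineered genetic alteration affecting cell cycle control. Compound-exposed cultures were compared with vehicle cultures, and reduced growth was taken as inhibition.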

[11] = NCI Yeast Anticancer Drug Screen. Data for the mlh1 strain (AID 171);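 further: 0% = growth of vehicle-treated control cultures of the same strain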; settings: S. cerevisiae mlh1 strain growth inhibition, hits give high values
Procedure, shortened: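 A yeast strain with a defined genetic lesion serves as the test organism. Cultures receive compound or vehicle, and growth is measured.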

[12] = NCI Yeast Anticancer Drug Screen. Data for the sgs1 strain (AID 173);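 further: 0% = growth of vehicle-only control cultures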; settings: S. cerevisiae sgs1 mutant, hits give high values
Procedure, shortened: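 A genetically defined yeast mutant is incubated with the test compound, and its growth is compared to that of the same strain given vehicle.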

[13] = NCI Yeast Anticancer Drug Screen. Data for the mlh1 rad18 strain (AID 175); settings: S. cerevisiae mlh1 rad18 strain growth inhibition, hits give high values
Procedure, shortened: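 Steps: expose repair-defective yeast to compound; measure growth; express inhibition against vehicle-treated controls.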

[14] = NCI Yeast Anticancer Drug Screen. Data for the rad18 strain (AID 177); settings: S. cerevisiae rad18 mutant growth inhibition, hits give high values
Procedure, shortened: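 Measured value is growth inhibition of a yeast strain bearing a DNA repair alteration, referenced to vehicle-treated cells.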

[15] = NCI Yeast Anticancer Drug Screen. Data for the wt2 strain (AID 169);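 further: 0% = growth of vehicle-treated yeast cultures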; settings: S. cerevisiae wt2 strain growth inhibition, hits give high values
Procedure, shortened: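 Treated yeast vs. vehicle-treated yeast: growth inhibition determined.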

[16] = at 5.0 µM (retest, dose inferred, filed as 0.5)
[17] = at 50.0 µM (retest, dose inferred, filed as 5.0)

## COC(=O)c1cccc(C)c1C(=O)c1c(C)cc(C)cc1C
[1]; at 1.2 µM
  growth inhibition: -1%
[1]; at 3.7 µM
  growth inhibition: -1%
[1]; at 11.0 µM
  growth inhibition: 4%
[1]; at 33.0 µM
  growth inhibition: 28%
[1]; at 100.0 µM
  growth inhibition: 77% (active)
[2]; at 1.2 µM
  growth inhibition: 0%
[2]; at 3.7 µM
  growth inhibition: 1%
[2]; at 11.0 µM
  growth inhibition: -2%
[2]; at 33.0 µM
  growth inhibition: 5%
[2]; at 100.0 µM
  growth inhibition: 53%
[3]; at 1.2 µM
  growth inhibition: -6%
[3]; at 3.7 µM
  growth inhibition: 6%
[3]; at 11.0 µM
  growth inhibition: 5%
[3]; at 33.0 µM
  growth inhibition: 26%
[3]; at 100.0 µM
  growth inhibition: 76% (active)
[4]; at 1.2 µM
  growth inhibition: -1%
[4]; at 3.7 µM
  growth inhibition: 1%
[4]; [16]
  growth inhibition: -10%
[4]; at 11.0 µM
  growth inhibition: 5%
[4]; at 33.0 µM
  growth inhibition: 28%
[4]; [17]
  growth inhibition: 52%
[4]; at 50.0 µM
  growth inhibition: 15.5%
[4]; at 100.0 µM
  growth inhibition: 76% (active)
[5]; at 1.2 µM
  growth inhibition: -3%
[5]; at 3.7 µM
  growth inhibition: -1%
[5]; [16]
  growth inhibition: 3%
[5]; at 11.0 µM
  growth inhibition: 4%
[5]; at 33.0 µM
  growth inhibition: 21%
[5]; [17]
  growth inhibition: 59%
[5]; at 50.0 µM
  growth inhibition: 22.8%
[5]; at 100.0 µM
  growth inhibition: 72% (active)
[6]; at 1.2 µM
  growth inhibition: 0%
[6]; at 3.7 µM
  growth inhibition: 0%
[6]; at 11.0 µM
  growth inhibition: 5%
[6]; at 33.0 µM
  growth inhibition: 20%
[6]; at 100.0 µM
  growth inhibition: 47%
[7]; [16]
  growth inhibition: -7%
[7]; [17]
  growth inhibition: 25%
[7]; at 50.0 µM
  growth inhibition: 25.1%
[8]; at 1.2 µM
  growth inhibition: 3%
[8]; at 3.7 µM
  growth inhibition: 2%
[8]; at 11.0 µM
  growth inhibition: 2%
[8]; at 33.0 µM
  growth inhibition: 11%
[8]; at 100.0 µM
  growth inhibition: 42%
[9]; [16]
  growth inhibition: -25%
[9]; [17]
  growth inhibition: 15%
[9]; at 50.0 µM
  growth inhibition: 25.2%
[10]; at 1.2 µM
  growth inhibition: 0%
[10]; at 3.7 µM
  growth inhibition: -2%
[10]; [16]
  growth inhibition: 9%
[10]; at 11.0 µM
  growth inhibition: -3%
[10]; at 33.0 µM
  growth inhibition: 4%
[10]; [17]
  growth inhibition: 22%
[10]; at 50.0 µM
  growth inhibition: 16.8%
[10]; at 100.0 µM
  growth inhibition: 62%
[11]; at 1.2 µM
  growth inhibition: -1%
[11]; at 3.7 µM
  growth inhibition: 2%
[11]; at 11.0 µM
  growth inhibition: 6%
[11]; at 33.0 µM
  growth inhibition: 19%
[11]; at 100.0 µM
  growth inhibition: 59%
[12]; at 1.2 µM
  growth inhibition: 1%
[12]; at 3.7 µM
  growth inhibition: 3%
[12]; at 11.0 µM
  growth inhibition: 7%
[12]; at 33.0 µM
  growth inhibition: 25%
[12]; at 100.0 µM
  growth inhibition: 65%
[13]; [16]
  growth inhibition: 4%
[13]; [17]
  growth inhibition: 82% (active)
[13]; at 50.0 µM
  growth inhibition: 15.7%
[14]; at 1.2 µM
  growth inhibition: 4%
[14]; at 3.7 µM
  growth inhibition: 7%
[14]; at 11.0 µM
  growth inhibition: 10%
[14]; at 33.0 µM
  growth inhibition: 28%
[14]; at 100.0 µM
  growth inhibition: 67%

## CC(C)(C)[OH+][O-].[O-]c1ccc(Cl)cc1C=Nc1ccc(Cl)cc1[O-].[O]=[V]
[1]; at 1.2 µM
  growth inhibition: 0%
[1]; at 3.7 µM
  growth inhibition: 4%
[1]; at 11.0 µM
  growth inhibition: 11%
[1]; at 33.0 µM
  growth inhibition: 30%
[1]; at 100.0 µM
  growth inhibition: 59%
[2]; at 1.2 µM
  growth inhibition: 12%
[2]; at 3.7 µM
  growth inhibition: 11%
[2]; at 11.0 µM
  growth inhibition: 15%
[2]; at 33.0 µM
  growth inhibition: 19%
[2]; at 100.0 µM
  growth inhibition: 29%
[3]; at 1.2 µM
  growth inhibition: 0%
[3]; at 3.7 µM
  growth inhibition: 10%
[3]; at 11.0 µM
  growth inhibition: 26%
[3]; at 33.0 µM
  growth inhibition: 43%
[3]; at 100.0 µM
  growth inhibition: 60%
[4]; at 1.2 µM
  growth inhibition: -3%
[4]; at 3.7 µM
  growth inhibition: 34%
[4]; [16]
  growth inhibition: 19%
[4]; at 11.0 µM
  growth inhibition: 44%
[4]; at 33.0 µM
  growth inhibition: 46%
[4]; [17]
  growth inhibition: 17%
[4]; at 50.0 µM
  growth inhibition: 93.8% (active)
[4]; at 100.0 µM
  growth inhibition: 83% (active)
[5]; at 1.2 µM
  growth inhibition: 10%
[5]; at 3.7 µM
  growth inhibition: 17%
[5]; [16]
  growth inhibition: 24%
[5]; at 11.0 µM
  growth inhibition: 13%
[5]; at 33.0 µM
  growth inhibition: 31%
[5]; [17]
  growth inhibition: 9%
[5]; at 50.0 µM
  growth inhibition: 94.5% (active)
[5]; at 100.0 µM
  growth inhibition: 56%
[6]; at 1.2 µM
  growth inhibition: 4%
[6]; at 3.7 µM
  growth inhibition: 9%
[6]; at 11.0 µM
  growth inhibition: 12%
[6]; at 33.0 µM
  growth inhibition: 26%
[6]; at 100.0 µM
  growth inhibition: 54%
[8]; at 1.2 µM
  growth inhibition: -3%
[8]; at 3.7 µM
  growth inhibition: -3%
[8]; at 11.0 µM
  growth inhibition: 0%
[8]; at 33.0 µM
  growth inhibition: 11%
[8]; at 100.0 µM
  growth inhibition: 26%
[9]; [16]
  growth inhibition: 6%
[9]; [17]
  growth inhibition: 3%
[9]; at 50.0 µM
  growth inhibition: 90.5% (active)
[10]; at 1.2 µM
  growth inhibition: 19%
[10]; at 3.7 µM
  growth inhibition: 30%
[10]; [16]
  growth inhibition: 41%
[10]; at 11.0 µM
  growth inhibition: 45%
[10]; at 33.0 µM
  growth inhibition: 58%
[10]; [17]
  growth inhibition: 16%
[10]; at 50.0 µM
  growth inhibition: 92.7% (active)
[10]; at 100.0 µM
  growth inhibition: 76% (active)
[15]; at 1.2 µM
  growth inhibition: 14%
[15]; at 3.7 µM
  growth inhibition: 24%
[15]; at 11.0 µM
  growth inhibition: 13%
[15]; at 33.0 µM
  growth inhibition: 20%
[15]; at 100.0 µM
  growth inhibition: 30%
[11]; at 1.2 µM
  growth inhibition: 8%
[11]; at 3.7 µM
  growth inhibition: 10%
[11]; at 11.0 µM
  growth inhibition: 9%
[11]; at 33.0 µM
  growth inhibition: 15%
[11]; at 100.0 µM
  growth inhibition: 38%
[12]; at 1.2 µM
  growth inhibition: 12%
[12]; at 3.7 µM
  growth inhibition: 16%
[12]; at 11.0 µM
  growth inhibition: 23%
[12]; at 33.0 µM
  growth inhibition: 33%
[12]; at 100.0 µM
  growth inhibition: 53%
[13]; [16]
  growth inhibition: 24%
[13]; [17]
  growth inhibition: 12%
[13]; at 50.0 µM
  growth inhibition: 95.2% (active)
[14]; at 1.2 µM
  growth inhibition: 4%
[14]; at 3.7 µM
  growth inhibition: 19%
[14]; at 11.0 µM
  growth inhibition: 24%
[14]; at 33.0 µM
  growth inhibition: 47%
[14]; at 100.0 µM
  growth inhibition: 78% (active)
